Laboratory results as given in PubChem BioAssay (NCATS).
Inconclusive results are not listed. Active and inactive are the calls of the source. Unless noted, calls come from the whole dose curve; as a rule, active = well fitted curve in the direction sought with a large enough effect; inconclusive = small, poorly fitted or top-dose-only effect, or another doubt; inactive = no such curve, though single readings can be large; an effect the other way counts as inactive or inconclusive.

Legend:
[1] = Confirmation and Secondary Assay for Modulators of Hemoglobin Beta Chain Splicing at IVS2 654 locus (AID 910);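 note: HeLa cells stably carrying EGFP split by mutant beta-globin IVS2-654 intron; % of control where 0% means no effect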
Outline: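 HeLa cells stably expressing EGFP interrupted by β-globin IVS2-654 intron, seeded overnight in Opti-MEM/2% FCS, then treated 2 days at 37 °C. Restored splicing read as total peak GFP intensity per well by laser scanning cytometry (488 nm excitation, 500–520 nm emission); 500 nM antisense PNA as control.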

[2] = Confirmation and Secondary Assay for Modulators of Hemoglobin Beta Chain Splicing at IVS2 705 locus (AID 930);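 note: HeLa cells stably expressing the EGFP-705 splicing reporter; GFP fluorescence per well restored by corrected splicing of the IVS2-705 intron in EGFP; % of control where 0% means no effect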
Outline: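 Fluorescence gain (488 nm laser, 500-520 nm PMT) reflects restored correct splicing of a mutant IVS2-705 intron inside EGFP in stably transfected HeLa cells after 2-day compound treatment.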

[3] = qHTS Assay for Lipid Storage Modulators (AID 1519; calls by dose curve; for activity change, negative = inhibition: % is set by controls: 0 for no effect and ±100 for the full control effect); settings: Drosophila S3 cells, BODIPY lipid droplet/cell ratio, laser cytometry, cells loaded with oleic acid
Outline: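 Cells seeded at 5,000 per well were treated with compounds over a concentration series and loaded with oleic acid (400 uM, as added). Lipid droplet fluorescence (488 nm excitation, 500-530 nm channel) was read by laser-scanning cytometry and normalized to 20 uM Triacsin C.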

[4] = target: ATP-dependent 6-phosphofructokinase (Trypanosoma brucei brucei) (UniProt O15648); assay: qHTS Assay to Find Inhibitors of T. brucei phosphofructokinase: hit validation (AID 492961); note: % is set by controls: 0 for no effect and ±100 for the full control effect
Chain of ATP-dependent 6-phosphofructokinase (Trypanosoma brucei brucei) (O15648 whole entry, looked up): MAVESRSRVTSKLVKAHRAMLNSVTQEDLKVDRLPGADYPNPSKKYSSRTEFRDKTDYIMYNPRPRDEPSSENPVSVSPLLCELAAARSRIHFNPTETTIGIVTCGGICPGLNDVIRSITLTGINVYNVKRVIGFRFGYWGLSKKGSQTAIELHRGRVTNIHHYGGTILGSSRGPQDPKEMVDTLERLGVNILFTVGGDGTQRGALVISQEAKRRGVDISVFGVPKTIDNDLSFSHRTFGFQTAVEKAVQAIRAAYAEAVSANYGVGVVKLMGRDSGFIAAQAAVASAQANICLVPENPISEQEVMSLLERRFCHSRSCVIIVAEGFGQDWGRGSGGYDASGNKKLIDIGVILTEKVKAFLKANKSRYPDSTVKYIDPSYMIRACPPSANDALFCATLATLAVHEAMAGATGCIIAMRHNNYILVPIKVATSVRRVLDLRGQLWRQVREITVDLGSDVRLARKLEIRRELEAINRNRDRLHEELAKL
Outline: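 Luminescence from ADP-Glo reports ADP generated as T. brucei PFK (1.25 nM) phosphorylates 0.5 mM fructose-6-phosphate using 0.1 mM ATP. Reactions ran 45 min at room temperature, pH 8.0.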

[5] = target: Ubiquitin carboxyl-terminal hydrolase 1 (Homo sapiens) (UniProt O94782); assay: Inhibitors of USP1/UAF1: Pilot qHTS (AID 504865);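 note: rhodamine fluorescence freed from ubiquitin-rhodamine substrate followed over time; top concentration of the series differs between compounds; % is set by controls: 0 for no effect and ±100 for the full control effect; nearly all actives have a fitted effect of over 35% in size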
Chain of Ubiquitin carboxyl-terminal hydrolase 1 (Homo sapiens) (O94782 whole entry, looked up): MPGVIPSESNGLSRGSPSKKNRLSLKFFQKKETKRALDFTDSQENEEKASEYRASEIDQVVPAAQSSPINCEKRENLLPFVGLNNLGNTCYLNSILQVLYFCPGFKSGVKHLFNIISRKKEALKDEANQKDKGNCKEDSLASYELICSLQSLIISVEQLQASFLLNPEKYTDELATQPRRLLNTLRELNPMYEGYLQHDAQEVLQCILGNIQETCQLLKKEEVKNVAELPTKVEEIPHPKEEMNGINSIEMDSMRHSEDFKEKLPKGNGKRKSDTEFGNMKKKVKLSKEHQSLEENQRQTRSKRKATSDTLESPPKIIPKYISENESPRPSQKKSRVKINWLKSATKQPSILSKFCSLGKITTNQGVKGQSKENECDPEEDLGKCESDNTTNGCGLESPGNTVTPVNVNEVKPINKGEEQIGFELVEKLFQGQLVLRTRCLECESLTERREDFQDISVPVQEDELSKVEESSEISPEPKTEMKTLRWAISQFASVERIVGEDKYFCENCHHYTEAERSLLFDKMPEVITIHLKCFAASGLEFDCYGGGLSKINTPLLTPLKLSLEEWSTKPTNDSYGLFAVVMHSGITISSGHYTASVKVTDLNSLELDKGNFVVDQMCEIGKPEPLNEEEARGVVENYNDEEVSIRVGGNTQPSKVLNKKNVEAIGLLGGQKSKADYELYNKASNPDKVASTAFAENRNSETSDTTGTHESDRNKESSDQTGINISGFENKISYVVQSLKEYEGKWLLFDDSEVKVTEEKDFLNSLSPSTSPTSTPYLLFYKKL
Outline: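 Enzyme-free wells gave the negative control, while test wells held 1nM USP1/UAF1 preincubated with compound for 15 min at room temperature. Ub-Rho at 150nM final started the reaction, and fluorescence at 480/540 nm was recorded kinetically.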

[6] = target: Luciferin 4-monooxygenase (Photinus pyralis) (UniProt P08659); assay: Biochemical firefly luciferase enzyme assay for NPC (AID 624030);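 note: purified P. pyralis luciferase at 10 nM with luciferin and ATP substrate; 0% = DMSO and -100% = full luciferase inhibition by PTC124 control; nearly all actives have a fitted effect of over 70% in size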
Chain of Luciferin 4-monooxygenase (Photinus pyralis) (P08659 whole entry, looked up): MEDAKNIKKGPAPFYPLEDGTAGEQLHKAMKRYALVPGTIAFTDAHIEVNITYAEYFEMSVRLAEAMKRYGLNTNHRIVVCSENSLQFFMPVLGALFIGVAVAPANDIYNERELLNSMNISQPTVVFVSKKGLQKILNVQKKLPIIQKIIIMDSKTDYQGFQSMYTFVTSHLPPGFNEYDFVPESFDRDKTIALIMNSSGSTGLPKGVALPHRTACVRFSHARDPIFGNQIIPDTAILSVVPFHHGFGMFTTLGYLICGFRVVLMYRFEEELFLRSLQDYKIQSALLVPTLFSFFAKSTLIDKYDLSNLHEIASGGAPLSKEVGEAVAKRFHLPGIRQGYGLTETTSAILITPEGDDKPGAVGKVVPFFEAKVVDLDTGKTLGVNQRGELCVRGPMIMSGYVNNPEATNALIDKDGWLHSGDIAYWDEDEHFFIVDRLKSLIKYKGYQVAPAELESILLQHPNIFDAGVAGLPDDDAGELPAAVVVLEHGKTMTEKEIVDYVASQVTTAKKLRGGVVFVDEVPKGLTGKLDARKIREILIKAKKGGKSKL
Outline: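 Purified P. pyralis luciferase at 10 nM in 50 mM Tris Acetate (final), luminescence read within 5 minutes of enzyme addition to compounds. Activity normalised to PTC124 versus DMSO; concentration-response curves classed by r2, magnitude and activity.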

[7] = S16 Schwann cell viability assay (CellTiter-Glo assay) (AID 624031);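 note: native untransfected S16 rat Schwann cells; cellular ATP luminescence as a viability measure; plate controls were DMSO-treated cells for no effect and cell-free wells for full effect; nearly all actives have a fitted effect of over 70% in size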
Outline: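 Parental S16 cells, 24 h compound, 37 °C. ATP-luminescence viability; DMSO = 0% activity, empty wells as reference; curves classified by fit quality and efficacy.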

[8] = S16 Schwann cell PMP22 intronic element firefly luciferase assay (AID 624032);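 note: plate controls were DMSO for no effect and PTC124 positive control mean for full effect; nearly all actives have a fitted effect of over 30% in size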
Outline: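 Rat S16 Schwann cells stably carrying firefly luciferase driven by a PMP22 intronic element, in 10% FBS, treated 24 h at 37 C. ONE-Glo luminescence normalized to PTC124 control and DMSO (0%); curves classed by r2, magnitude and activity.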

[9] = P-glycoprotein substrates identified in KB-8-5-11 adenocarcinoma cell line, qHTS therapeutic library screen (AID 1346987); note: % is set by controls: 0 for no effect and ±100 for the full control effect; nearly all actives have a fitted effect of over 65% in size
Outline: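 KB-8-5-11, a colchicine-selected P-gp-overexpressing KB-3-1 subline, was grown without colchicine for the assay. Cells were seeded at 500 cells/well, dosed in concentration-response and incubated 72 h at 37 degree C, 5% CO2. Viability was read by CellTiter-Glo luminescence.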

[10] = qHTS for Inhibitors of the Functional Ribonucleoprotein Complex (vRNP) of Lassa (LASV) Arenavirus: LASV Primary Screen - GLuc reporter signal (AID 1347082; calls by dose curve; tested in HEK293 reporter line; note: % is set by controls: 0 for no effect and ±100 for the full control effect; nearly all actives have a fitted effect of over 60% in size)
[11] = qHTS for Inhibitors of the Functional Ribonucleoprotein Complex (vRNP) of Lassa (LASV) Arenavirus: Viability assay - alamar blue signal for LASV Primary Screen (AID 1347083; calls by dose curve; tested in HEK293 reporter line; note: % is set by controls: 0 for no effect and ±100 for the full control effect; nearly all actives have a fitted effect of over 80% in size)
[12] = qHTS for Inhibitors of the Functional Ribonucleoprotein Complex (vRNP) of Lymphocytic Choriomeningitis Arenaviruses (LCMV): Viability assay - alamar blue signal for LCMV Primary Screen (AID 1347085; calls by dose curve; tested in HEK293 reporter line; note: % is set by controls: 0 for no effect and ±100 for the full control effect; nearly all actives have a fitted effect of over 80% in size)
[13] = target: Nucleoprotein (Lymphocytic choriomeningitis virus (strain Armstrong)) (UniProt P09992); assay: qHTS for Inhibitors of the Functional Ribonucleoprotein Complex (vRNP) of Lymphocytic Choriomeningitis Arenaviruses (LCMV): LCMV Primary Screen - GLuc reporter signal (AID 1347086; calls by dose curve; note: % is set by controls: 0 for no effect and ±100 for the full control effect; nearly all actives have a fitted effect of over 70% in size)
Chain of Nucleoprotein (Lymphocytic choriomeningitis virus (strain Armstrong)) (P09992 whole entry, looked up): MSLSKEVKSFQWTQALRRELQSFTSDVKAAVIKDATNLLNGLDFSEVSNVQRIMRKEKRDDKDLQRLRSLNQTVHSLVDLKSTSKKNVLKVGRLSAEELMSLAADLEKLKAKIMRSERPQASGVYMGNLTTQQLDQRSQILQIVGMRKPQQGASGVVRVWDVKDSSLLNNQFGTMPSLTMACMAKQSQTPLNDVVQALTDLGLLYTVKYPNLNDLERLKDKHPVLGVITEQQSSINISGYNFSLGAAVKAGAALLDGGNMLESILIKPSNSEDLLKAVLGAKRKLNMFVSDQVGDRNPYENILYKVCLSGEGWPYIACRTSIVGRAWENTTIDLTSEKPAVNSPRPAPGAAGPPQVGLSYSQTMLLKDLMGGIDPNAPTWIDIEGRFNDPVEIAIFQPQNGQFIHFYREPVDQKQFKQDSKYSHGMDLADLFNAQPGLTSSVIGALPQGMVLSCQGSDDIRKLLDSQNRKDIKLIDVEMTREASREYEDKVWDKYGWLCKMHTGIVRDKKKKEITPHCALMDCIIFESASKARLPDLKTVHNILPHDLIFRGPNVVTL

3D7 = assay: qHTS profiling for inhibitors of Plasmodium falciparum proliferation (AID 504749);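 note: 0% = DMSO vehicle and full inhibition = artemisinin control; nearly all actives have a fitted effect of over 60% in size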; settings: P. falciparum in erythrocytes, SYBR Green DNA, 72 h; series mostly up to 28.7 µM
Outline: (§1)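 P. falciparum-infected erythrocytes (0.3% parasitemia, 2.5% hematocrit) incubated with compound 72 h at 37 C, 5% CO2. Parasite DNA detected by SYBR Green after lysis, overnight at room temperature; normalised to 0.29 uM artemisinin and DMSO.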

7G8 = assay: as above; settings: P. falciparum in erythrocytes, SYBR Green DNA, 72 h; series mostly up to 28.7 µM
Outline: as §1

AA1029 = assay: as above; settings: P. falciparum in erythrocytes, SYBR Green DNA, 72 h; series mostly up to 28.7 µM
Outline: as §1

AS120 = assay: as above; settings: P. falciparum in erythrocytes, SYBR Green DNA, 72 h; series mostly up to 28.7 µM
Outline: as §1

ATS189 = assay: as above; settings: P. falciparum in erythrocytes, SYBR Green DNA, 72 h; series mostly up to 28.7 µM
Outline: as §1

ATS95 = assay: as above; settings: P. falciparum in erythrocytes, SYBR Green DNA, 72 h; series mostly up to 28.7 µM
Outline: as §1

C2A = assay: as above; settings: P. falciparum in erythrocytes, SYBR Green DNA, 72 h; series mostly up to 28.7 µM
Outline: as §1

CP185 = assay: as above; settings: P. falciparum in erythrocytes, SYBR Green DNA, 72 h; series mostly up to 28.7 µM
Outline: as §1

CP191 = assay: as above; settings: P. falciparum in erythrocytes, SYBR Green DNA, 72 h; series mostly up to 28.7 µM
Outline: as §1

CP192 = assay: as above; settings: P. falciparum in erythrocytes, SYBR Green DNA, 72 h; series mostly up to 28.7 µM
Outline: as §1

CP194 = assay: as above; settings: P. falciparum in erythrocytes, SYBR Green DNA, 72 h; series mostly up to 28.7 µM
Outline: as §1

CP201 = assay: as above; settings: P. falciparum in erythrocytes, SYBR Green DNA, 72 h; series mostly up to 28.7 µM
Outline: as §1

CP203 = assay: as above; settings: P. falciparum in erythrocytes, SYBR Green DNA, 72 h; series mostly up to 28.7 µM
Outline: as §1

CP211 = assay: as above; settings: P. falciparum in erythrocytes, SYBR Green DNA, 72 h; series mostly up to 28.7 µM
Outline: as §1

CP215 = assay: as above; settings: P. falciparum in erythrocytes, SYBR Green DNA, 72 h; series mostly up to 28.7 µM
Outline: as §1

CP217 = assay: as above; settings: P. falciparum in erythrocytes, SYBR Green DNA, 72 h; series mostly up to 28.7 µM
Outline: as §1

CP237 = assay: as above; settings: P. falciparum in erythrocytes, SYBR Green DNA, 72 h; series mostly up to 28.7 µM
Outline: as §1

CP238 = assay: as above; settings: P. falciparum in erythrocytes, SYBR Green DNA, 72 h; series mostly up to 28.7 µM
Outline: as §1

CP247 = assay: as above; settings: P. falciparum in erythrocytes, SYBR Green DNA, 72 h; series mostly up to 28.7 µM
Outline: as §1

CP250 = assay: as above; settings: P. falciparum in erythrocytes, SYBR Green DNA, 72 h; series mostly up to 28.7 µM
Outline: as §1

CP252 = assay: as above; settings: P. falciparum in erythrocytes, SYBR Green DNA, 72 h; series mostly up to 28.7 µM
Outline: as §1

CP256 = assay: as above; settings: P. falciparum in erythrocytes, SYBR Green DNA, 72 h; series mostly up to 28.7 µM
Outline: as §1

C[N+](C)(C)CC(=O)[O-]
0.576%: max response ([3]; measured here: cell count channel max response)
6.22%: max response ([3]; measured here: lipid channel max response)
inactive: Potency [1] | outcome [2] | activity change, negative = inhibition ([3]; at 57.5 µM (top of the series)) 3.78% | Potency [4] | Potency [5] | Potency [6] | Potency [7] | Potency [8] | Potency [9] | Potency [10] | Potency [11] | Potency [12] | Potency [13] | Potency (3D7) | Potency (7G8) | Potency (AA1029) | Potency (AS120) | Potency (ATS189) | Potency (ATS95) | Potency (C2A) | Potency (CP185) | Potency (CP191) | Potency (CP192) | Potency (CP194) | Potency (CP201) | Potency (CP203) | Potency (CP211) | Potency (CP215) | Potency (CP217) | Potency (CP237) | Potency (CP238) | Potency (CP247) | Potency (CP250) | Potency (CP252) | Potency (CP256)
